Hits are enriched below; roughly 2.9% of the tested compounds scored in any of these assays.
MEKK2wt PB1 HTS – modulators of MEK5 binding to wildtype MEKK2, primary screen, biochemical, multiplex bead flow cytometry, Alexa488-MEK5; Mitogen-activated protein kinase kinase kinase 2 (Homo sapiens), Q9Y2U5; Alexa488-MEK5 binding to MEKK2 WT; actives lie on both sides; binding response (% of control), % at 10 µM; 290,000 compounds, 1.1% hits; in the data active = binding response below about 67% or above about 130%
MEKK3 PB1 HTS – modulators of MEKK3-MEK5 PB1 binding, primary screen, biochemical, wildtype MEKK3, multiplex bead flow cytometry, Alexa488-MEK5; Mitogen-activated protein kinase kinase kinase 3 (Homo sapiens), Q99759; bead-based flow cytometry, Alexa488-MEK5 binding to MEKK3; actives lie on both sides; 0 = blocked by unlabeled MEK5, 100 = vehicle; binding response (% of control), % at 10 µM; 290,000 compounds, 1.4% hits; AID 1529, 2009;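 active = binding response more than 3 SD above or below the average of its plate-row segment, actives on both sides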;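 note: Alexa488 bead fluorescence after subtracting the streptavidin-only scavenger bead signal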
MEKK2 mut-MEK5 – MEK5 binding signal on mutant MEKK2 PB1, primary screen, biochemical, multiplex bead flow cytometry, Alexa488-MEK5; AID 1530, 2009; 290,000 compounds, 0.35% hits; percent response, % at 10 µM; Alexa488-MEK5 binding to MEKK2 mutant; in the data active = percent response above about 24%, passing the limit was not always enough
CRFR2-BP antag – antagonists of CRF-BP/CRF-R2 complex, primary screen, cell-based, HEK293, calcium dye fluorescence, uHTS. inhibition, % at 11.8 µM. 350,000 compounds, 0.59% hits. CRF-induced calcium fluorescence. AID 588475, 2011;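 active = inhibition of the ligand-induced calcium signal above about 50% at the single tested concentration, limit read from the data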
ABCB6 inh 2 – ABCB6 transporter inhibitors, primary screen, K562-ABCB6 cells, flow cytometry, MLPCN library. ATP-binding cassette sub-family B member 6 (Homo sapiens), Q9NP58. K562-ABCB6 porphyrin accumulation, 1 h; stronger effect = lower value. fluorescence ratio to DMSO, % at 10 µM. 360,000 compounds, 0.19% hits. AID 602162, 2011;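 active = fluorescence ratio to DMSO below 75%, the collection mean minus 3 SD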;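 note: signal is porphyrin accumulated inside mitochondria; 100% equals median channel fluorescence of DMSO control wells; lower ratio means ABCB6 inhibition with less porphyrin fluorescence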
Target sequence (Q9NP58 whole entry, looked up): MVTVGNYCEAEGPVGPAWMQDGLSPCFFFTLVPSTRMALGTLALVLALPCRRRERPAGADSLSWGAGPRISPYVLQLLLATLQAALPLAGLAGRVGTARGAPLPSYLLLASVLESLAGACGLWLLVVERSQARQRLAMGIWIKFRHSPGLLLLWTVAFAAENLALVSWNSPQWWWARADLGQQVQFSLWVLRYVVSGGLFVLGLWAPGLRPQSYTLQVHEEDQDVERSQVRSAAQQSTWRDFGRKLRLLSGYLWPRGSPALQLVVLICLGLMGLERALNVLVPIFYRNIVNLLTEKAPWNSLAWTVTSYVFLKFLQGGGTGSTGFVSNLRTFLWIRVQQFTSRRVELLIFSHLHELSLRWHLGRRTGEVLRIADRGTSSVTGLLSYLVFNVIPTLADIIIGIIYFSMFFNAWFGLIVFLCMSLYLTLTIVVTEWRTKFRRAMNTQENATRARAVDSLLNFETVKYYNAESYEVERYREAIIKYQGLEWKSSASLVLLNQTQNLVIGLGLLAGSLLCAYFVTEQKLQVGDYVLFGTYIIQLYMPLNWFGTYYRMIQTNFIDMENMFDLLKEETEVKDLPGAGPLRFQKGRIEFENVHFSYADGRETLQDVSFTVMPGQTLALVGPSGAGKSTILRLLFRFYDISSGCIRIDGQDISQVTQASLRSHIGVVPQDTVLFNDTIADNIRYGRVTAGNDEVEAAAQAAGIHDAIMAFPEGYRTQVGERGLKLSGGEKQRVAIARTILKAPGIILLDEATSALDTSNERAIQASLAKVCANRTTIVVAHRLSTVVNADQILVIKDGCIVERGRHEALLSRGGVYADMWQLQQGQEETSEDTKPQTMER
CRFR2-BP ag – agonists of CRF-BP/CRF-R2 complex, primary screen, cell-based, HEK293, calcium dye fluorescence, uHTS | 350,000 compounds, 0.46% hits | CRF-binding protein / CRF receptor 2 complex (human) | calcium dye fluorescence (FLIPR); percent of saturating CRF peptide response | activation, % at 13.2 µM;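 active = activation of at least 50%, plus an integration ratio under a set limit after plate pattern correction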;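 note: plate controls were neutral control wells without compound for no effect and CRF at EC100 for full effect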
* hit, by the source's call; · = not tested or not shown.

SMILES	MEKK2wt PB1 HTS	MEKK3 PB1 HTS	MEKK2 mut-MEK5	CRFR2-BP antag	ABCB6 inh 2	CRFR2-BP ag
O=C(NCCc1ccccc1)c1cc(-c2ccccc2)c(N2CCOCC2)s1	·	·	·	44	96	-2
Cc1ccccc1C(=O)NNC(=S)NC(=O)c1cccs1	93	98	-1	41	101	99*
Cc1ccc(NC(=O)COC(=O)CCC(=O)c2cccs2)c(Br)c1	·	·	·	59*	94	-1
CCOc1cccc2sc(N(CCCN(C)C)C(=O)c3ccc(S(=O)(=O)N(CC)Cc4ccccc4)cc3)nc12	227*	113	54*	-24	100	2
O=C(NC1CCCCC1)C1CCCN1S(=O)(=O)c1cccc2nsnc12 (stereo not drawn)	99	102	0	-2	98	-2
COc1cc(/C=N/N(C)c2ccccc2)cc(Cl)c1O	101	96	-3	53*	94	-2
CCOC(=O)C1CCCN(C(=O)CCCn2nnnc2CN2CCOCC2)C1 (stereo not drawn)	101	102	-2	2	104	-1
CCOC(=O)C(=CNc1nc(-c2ccccc2)c(C(=O)Nc2ccc(-c3ccccc3)cc2)s1)C(=O)OCC	97	100	-2	-12	95	5
COc1ccc(N(CC(=O)N/N=C/c2cccnc2)S(=O)(=O)c2ccc(C)cc2)cc1OC	107	103	4	-4	97	1
Cc1ccccc1CNC(=O)Nc1cccs1	101	102	7	53*	110	19
O=C(COC(=O)CSc1cc(Cl)ccc1Cl)NCc1ccc2c(c1)OCO2	106	97	9	-102	100	52*
O=C(NC1CCCN(Cc2ccc(Cl)cc2)C1)c1c(F)ccc(F)c1F (stereo not drawn)	108	98	4	0	98	-1
CC(C)Oc1ccc(/C=N/NC(=O)c2nnn(-c3nonc3N)c2CN(C)c2ccccc2)cc1	95	102	-2	-14	81	0
Cc1ccc(S(=O)(=O)/N=C2/NC(=O)/C(=C\c3cc(Br)cc(Br)c3O)S2)cc1	97	100	4	-77	113	77*
COc1ccc(OC)c(-c2cc(C(=O)N/N=C/c3cc(OC)c(OC)cc3OC)c3ccccc3n2)c1	·	·	·	9	95	0
Cc1ccc(C(=O)N[C@H](C(=O)NC2CCCCCCC2)C(C)C)cc1	·	·	·	-6	98	1
O=C(/C=C/c1ccc(F)cc1)Nc1nc2ccccc2[nH]1	112	208*	1	·	·	·
O=c1[nH]c(Nc2ccccc2)cc2ccccc12	101	100	3	-43	103	63*
Cc1cccc(C)c1OC(=O)c1ccccc1	·	·	·	20	97	-3
COc1ccc(/C=N/N2C(C)CCCC2C)cc1OC (stereo not drawn)	108	105	8	24	105	-2
NS(=O)(=O)c1ccc(NC(=S)Nc2ccc(F)c(F)c2)cc1	101	101	-1	69*	101	7
CCn1c(C)nc2cc(C(=O)NN=Cc3ccc([N+](=O)[O-])cc3)ccc21	·	·	·	73*	97	2
CC(=O)Oc1ccc2c(c1)Oc1cc(OC(C)=O)ccc1C21OC(=O)c2ccccc21	74	80	-67	-341	·	368*
Nc1ccc(C23CC4CC(CC(CO)(C4)C2)C3)cc1	102	103	1	5	105	-1
O=C(COc1ccc(S(=O)(=O)NC2CCCCC2)cc1Cl)NCc1cccnc1	103	103	1	80*	107	-4
SMILES	MEKK2wt PB1 HTS	MEKK3 PB1 HTS	MEKK2 mut-MEK5	CRFR2-BP antag	ABCB6 inh 2	CRFR2-BP ag
CCOC(=O)Cc1csc(NC(=O)CSc2nnc(-c3ccncc3)o2)n1	102	101	0	-222	99	121*
O=C(NCCc1ccccc1)c1ccc(CS(=O)Cc2ccc(Cl)cc2)o1 (stereo not drawn)	97	101	-5	4	90	-2
COc1ccc(S(=O)(=O)N2CCOC23CCN(S(=O)(=O)c2cc(F)ccc2F)CC3)cc1	·	·	·	7	95	0
CCCCC(=O)c1c(O)c2ccccc2oc1=O	101	96	3	0	99	0
Cc1cccc(C(=O)Oc2ccc(/C=N/NC(=O)c3ccc(O)cc3)cc2)c1	99	105	0	105*	100	3
Cc1cc(C)nc(SCC(=O)N2CCOCC2)n1	96	97	-5	0	98	-1
O=C(NCC(c1ccco1)N1CCN(c2ccccc2F)CC1)c1ccco1 (stereo not drawn)	·	·	·	1	99	-1
O=C(c1ccc(Br)cc1)N1CCN(c2ncccn2)CC1	·	·	·	94*	95	-1
CCCCN1C(N)=NC[C@@H]1Cc1ccc(O)cc1	106	97	1	-5	97	1
COc1ccc(NC(=O)CCSc2ccc(C)cc2)cc1S(=O)(=O)Nc1ccccc1Cl	107	105	6	14	95	2
COc1ccc(NC(=O)C[C@H]2C(=O)N(C3CCCCC3)C[C@@H]2CSC)cc1	·	·	·	-1	100	-1
CCCNC(=O)Cn1c(=O)/c(=C\c2ccc(-c3cccc([N+](=O)[O-])c3)o2)s/c1=C\C(=O)C(C)(C)C	76	99	-3	-121	130	57*
CSc1ccc(/C=C(/NC(=O)c2ccc(C)cc2)C(=O)Nc2cccc(F)c2)cc1	108	105	21	137*	97	1
O=C1N/C(=C/c2ccc(N3CCOCC3)o2)C(=O)N1c1cccc(Cl)c1	87	93	-7	70*	113	8
COc1ccc(S(=O)(=O)Nc2ccc3c(c2)C(=O)N([C@H](C)CO)C[C@H](C)[C@@H](CN(C)C(=O)NC2CCCCC2)O3)cc1	·	·	·	0	96	-2
CC1(c2ccc(OC(F)F)cc2)NC(=O)N(CC(=O)Nc2ccc(OC(F)F)cc2)C1=O (stereo not drawn)	102	102	-2	-39	97	47
c1ccc(-c2cnnn2-c2ccccc2)cc1	105	99	3	-25	101	1
COC(=O)CNC(=O)COC(=O)C(Cc1ccccc1)NC(=O)c1ccco1 (stereo not drawn)	102	95	3	3	95	55*
Cc1ccc(NS(=O)(=O)c2cccc(C(=O)N/N=C/c3c(C)nn(-c4ccccc4)c3N3CCCC3)c2)c(C)c1	100	91	0	46	96	-2

From PubChem
